Test results: PubChem BioAssay
“And” between values parts separate entries of the source, which are not always exact repeats. Identical values can stand only once. Results filed as inconclusive are left out. The source made the active and inactive calls.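 How the source made its calls, unless noted: active means normalized viability below 100% at a tested concentration; inactive means the rest.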

Key:
[1] = growth inhibition of DIPG glioma cells, dose response, cell-based, SU-DIPG-XVII, MIPE5.0, CellTiter-Glo, qHTS (AID 1347060; cut-off not given, nearly all actives have AC50 up to about 26 µM;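 on AC50: cells exposed to compound for 48 hours before viability readout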); settings: SU-DIPG-XVII viability, CellTiter-Glo ATP luminescence
[2] = growth inhibition of DIPG glioma cells, dose response, cell-based, SU-DIPG-XIII, MIPE4.0, CellTiter-Glo, qHTS (AID 1347061; cut-off not given, nearly all actives have AC50 up to about 37 µM;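 further: cells exposed to compound for 48 hours before readout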); settings: SU-DIPG-XIII viability, CellTiter-Glo ATP luminescence
[3] = growth inhibition of DIPG glioma cells, dose response, cell-based, JHH-DIPG-1, MIPE4.0, CellTiter-Glo, qHTS (AID 1347062; cut-off not given, nearly all actives have AC50 up to about 27 µM;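 on AC50: cells exposed to compound for two days before readout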); settings: JHH-DIPG-1 viability, CellTiter-Glo ATP luminescence
[4] = growth inhibition of DIPG glioma cells, dose response, cell-based, SU-DIPG-IV, MIPE4.0, CellTiter-Glo, qHTS (AID 1347063; cut-off not given, nearly all actives have AC50 up to about 30 µM;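 further: compound exposure lasted 48 hours before the viability readout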); settings: SU-DIPG-IV viability, CellTiter-Glo ATP luminescence
[5] = growth inhibition of DIPG glioma cells, dose response, cell-based, SU-DIPG-XIII, MIPE5.0, CellTiter-Glo, qHTS (AID 1347064; cut-off not given, nearly all actives have AC50 up to about 23 µM;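 on AC50: cells exposed to compound for 48 hours before the viability read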); settings: SU-DIPG-XIII viability, CellTiter-Glo ATP luminescence
[6] = SU-DIPG-VI glioma cell viability, MIPE4.0 library, CellTiter-Glo luminescence, qHTS (AID 1347066; cut-off not given, nearly all actives have AC50 up to about 30 µM;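 further: cells exposed to compound for 48 hours before readout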); settings: CellTiter-Glo ATP luminescence
[7] = JHH-DIPG-1 glioma cell viability, MIPE5.0 library, CellTiter-Glo luminescence, qHTS (AID 1347067; cut-off not given, nearly all actives have AC50 up to about 26 µM;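 further: cells exposed to compound for 48 hours before readout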); settings: JHH-DIPG-1 glioma viability, CellTiter-Glo ATP luminescence
[8] = viability loss in pontine glioma line – cell-based, SU-DIPG-XXV, MIPE5.0, CellTiter-Glo, qHTS, dose response (AID 1347065; cut-off not given, nearly all actives have AC50 up to about 26 µM;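 further: cells exposed to compound for 48 hours before ATP readout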); settings: CellTiter-Glo ATP luminescence
[9] = sensitizers of A549 cells to miR-34 induction, primary screen, imaging, A549 dox-inducible miR-34, nuclei and caspase counts (AID 1347080;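 active means compounds whose cell count with miR-34 switched on is under 0.7 times the count with it off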); settings: A549 miR-34 inducible, Hoechst nuclei count, 48 h
[10] = modifiers of HSF1 nuclear foci, imaging, Selleck Cancer Library (AID 1347162; in the data active means plate-normalised HSF1 focus index below about 0.46); settings: human cells, at 10 µM; SSMD: measured here: HSF1 foci SSMD mean; cell count: measured here: cell number; plate-normalised HSF1 focus index: stronger effect = lower value
[11] = ovarian cancer cell viability with rucaparib, profiling panel, oncology-focused library, rucaparib conditional (AID 1508598); settings: patient-derived ovarian cancer cells, CellTiter-Glo viability, 144 h, stronger effect = lower value
[12] = SU-DIPG-XXV glioma cell viability, MIPE5.0 library, qHTS (AID 1347068; cut-off not given, nearly all actives have IC50 up to about 30 µM)
[13] = survival rescue of mitochondrial mutant cells in low glucose, primary screen, MELAS cybrids, Rieske KO mouse fibroblasts, CellTiter-Glo (AID 1508586;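 active means mean z-score across replicates of 1.96 or higher in either the MELAS or the Rieske mutant cell line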;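 further: z relative to plate mean and SD of compound and empty wells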)
[14] = stronger effect = lower value, cell number ratio, induced over uninduced
[15] = measured here: relative caspase fold change +Dox/-Dox
[16] = measured here: total cells with miR-34 induction, stronger effect = lower value
[17] = measured here: total cells without miR-34 induction

Cc1cncc2cccc(S(=O)(=O)N3CCCN(C(=O)CN)C[C@@H]3C)c12
active: AC50 [4] 372 nM
inactive: outcome [1] | outcome [2] | outcome [3] | outcome [5] | outcome [6] | outcome [7]

CC(/C=C/C(=O)NO)=C\[C@@H](C)C(=O)c1ccc(N(C)C)cc1
952 and 1150: cell count [9, 17]
7010: cell count [10]
inactive: fold change [9, 14] 0.973 and 1 | plate-normalised HSF1 focus index [10] 0.921 | viability ([11]; at 0.000305 µM, OCI-C5x cells, with rucaparib 10 µM, 100% = cells with rucaparib alone) 111% | viability ([11]; at 0.00122 µM, OCI-C5x cells, with rucaparib 10 µM, 100% = cells with rucaparib alone) 117% | viability ([11]; at 0.00122 µM, OCI-C5x cells, without rucaparib) 102% | viability ([11]; at 0.00488 µM, OCI-C5x cells, with rucaparib 10 µM, 100% = cells with rucaparib alone) 107% | viability ([11]; at 0.00488 µM, OCI-C5x cells, without rucaparib) 105% | viability ([11]; at 0.0195 µM, OCI-C5x cells, with rucaparib 10 µM, 100% = cells with rucaparib alone) 115% | viability ([11]; at 0.0195 µM, OCI-C5x cells, without rucaparib) 109%
active: AC50 [1] 332 nM | AC50 [2] 7430 nM | AC50 [3] 1480 nM | AC50 [4] 590 nM | AC50 [5] 209 nM | AC50 [8] 372 nM | AC50 [7] 525 nM | viability ([11]; at 0.000305 µM, OCI-C5x cells, without rucaparib) 91.4% | viability ([11]; at 0.000305 µM, OCI-P5x cells, with rucaparib 20 µM, 100% = cells with rucaparib alone) 77.4% | viability ([11]; at 0.000305 µM, OCI-P5x cells, without rucaparib) 83.4% | viability ([11]; at 0.00122 µM, OCI-P5x cells, with rucaparib 20 µM, 100% = cells with rucaparib alone) 82.5% | viability ([11]; at 0.00122 µM, OCI-P5x cells, without rucaparib) 83.5% | viability ([11]; at 0.00488 µM, OCI-P5x cells, with rucaparib 20 µM, 100% = cells with rucaparib alone) 75.8% | viability ([11]; at 0.00488 µM, OCI-P5x cells, without rucaparib) 89.8% | viability ([11]; at 0.0195 µM, OCI-P5x cells, with rucaparib 20 µM, 100% = cells with rucaparib alone) 81.7% | viability ([11]; at 0.0195 µM, OCI-P5x cells, without rucaparib) 76.1% | viability ([11]; at 0.0781 µM, OCI-C5x cells, with rucaparib 10 µM, 100% = cells with rucaparib alone) 42.3% | viability ([11]; at 0.0781 µM, OCI-C5x cells, without rucaparib) 17.8% | viability ([11]; at 0.0781 µM, OCI-P5x cells, with rucaparib 20 µM, 100% = cells with rucaparib alone) 50.3% | viability ([11]; at 0.0781 µM, OCI-P5x cells, without rucaparib) 51.8% | viability ([11]; at 0.313 µM, OCI-C5x cells, with rucaparib 10 µM, 100% = cells with rucaparib alone) 8.25% | viability ([11]; at 0.313 µM, OCI-C5x cells, without rucaparib) 6.7% | viability ([11]; at 0.313 µM, OCI-P5x cells, with rucaparib 20 µM, 100% = cells with rucaparib alone) 13% | viability ([11]; at 0.313 µM, OCI-P5x cells, without rucaparib) 12.1% | viability ([11]; at 1.25 µM, OCI-C5x cells, with rucaparib 10 µM, 100% = cells with rucaparib alone) 4.57% | viability ([11]; at 1.25 µM, OCI-C5x cells, without rucaparib) 4.64% | viability ([11]; at 1.25 µM, OCI-P5x cells, with rucaparib 20 µM, 100% = cells with rucaparib alone) 2.76% | viability ([11]; at 1.25 µM, OCI-P5x cells, without rucaparib) 2.28% | viability ([11]; at 5 µM, OCI-C5x cells, with rucaparib 10 µM, 100% = cells with rucaparib alone) 5% | viability ([11]; at 5 µM, OCI-C5x cells, without rucaparib) 4.88% | viability ([11]; at 5 µM, OCI-P5x cells, with rucaparib 20 µM, 100% = cells with rucaparib alone) 0.994% | viability ([11]; at 5 µM, OCI-P5x cells, without rucaparib) 1.21%
926 and 1160: cell count [9, 16]
1.51 and 0.994: fold change [9, 15]
-1.78: SSMD [10]

Cn1c(=O)n(-c2ccc(C(C)(C)C#N)cc2)c2c3cc(-c4cnc5ccccc5c4)ccc3ncc21
active: AC50 [1] 481 nM | AC50 [2] 2640 nM | AC50 [3] 4180 nM | AC50 [4] 23.5 nM | AC50 [5] 855 nM | AC50 [8] 135 nM | AC50 [7] 855 nM
-0.518: SSMD [10]
inactive: plate-normalised HSF1 focus index [10] 0.984
7130: cell count [10]

COc1ccc(CCN2CCN(CCCc3ccccc3)CC2)cc1OC
3.93: SSMD [10]
inactive: outcome [1] | outcome [2] | outcome [3] | outcome [4] | outcome [5] | outcome [6] | outcome [7] | outcome [12] | plate-normalised HSF1 focus index [10] 1.24
6890: cell count [10]

c1cncc(CN2CCC(n3ncc4c(N5CCOCC5)nc(-c5ccc6[nH]ccc6c5)nc43)CC2)c1
2980: cell count [9, 16]
0.489: fold change [9, 15]
inactive: outcome [12] | fold change [9, 14] 0.951
-1.65: z-score ([13]; Rieske KO mouse fibroblast survival, CellTiter-Glo 72 h)
3130: cell count [9, 17]
active: AC50 [1] 7420 nM | AC50 [2] 8330 nM | AC50 [3] 14800 nM | AC50 [4] 2090 nM | AC50 [5] 16600 nM | AC50 [8] 5250 nM | AC50 [7] 20900 nM | z-score ([13]; MELAS cybrid survival, CellTiter-Glo 48 h, stronger effect = higher value) 4.98

O=C(CCN1CCN(C(=O)OCc2cc(Cl)cc(Cl)c2)CC1)c1ccc2[nH]c(=O)oc2c1
active: AC50 [1] 20900 nM | AC50 [5] 23500 nM | AC50 [7] 16600 nM
inactive: outcome [2] | outcome [3] | outcome [4] | outcome [6] | outcome [12]

COc1cc2c(cc1OC)CN(CCc1ccc(NC(=O)c3cccc4c(=O)c5cccc(OC)c5[nH]c34)cc1)CC2
6980: cell count [10]
4.27: SSMD [10]
active: AC50 [2] 8330 nM
inactive: outcome [1] | outcome [3] | outcome [4] | outcome [5] | outcome [8] | outcome [7] | outcome [12] | plate-normalised HSF1 focus index [10] 1.26

CCCCCCCCCC(=O)N[C@@H](Cc1c[nH]c2ccccc12)C(=O)N[C@H](CC(N)=O)C(=O)N[C@@H](CC(=O)O)C(=O)N[C@@H]1C(=O)NCC(=O)N[C@@H](CCCN)C(=O)N[C@@H](CC(=O)O)C(=O)N[C@H](C)C(=O)N[C@@H](CC(=O)O)C(=O)NCC(=O)N[C@H](CO)C(=O)N[C@@H]([C@@H](C)CC(=O)O)C(=O)N[C@@H](CC(=O)c2ccccc2N)C(=O)O[C@@H]1C
inactive: outcome [1] | outcome [2] | outcome [3] | outcome [4] | outcome [5] | outcome [6] | outcome [7]

c1ccc(-c2nn3c(c2-c2ccnc4cc(OCCN5CCOCC5)ccc24)CCC3)nc1
2.44: SSMD [10]
inactive: outcome [1] | outcome [2] | outcome [3] | outcome [4] | outcome [5] | outcome [6] | outcome [7] | plate-normalised HSF1 focus index [10] 1.13
6520: cell count [10]

C[Se]CCC(N)C(=O)O (stereo not drawn)
inactive: outcome [1] | outcome [2] | outcome [3] | outcome [4] | outcome [5] | outcome [6] | outcome [7] | outcome [12]

NC(=O)c1cnc(-c2ccc(C3(N)CCC3)cc2)c(-c2ccccc2)c1
inactive: outcome [1] | outcome [2] | outcome [3] | outcome [4] | outcome [5] | outcome [12]
